# Measured values published in ChEMBL document CHEMBL3988442, “University of Dundee, Small-Polar-MMV Screening Library” (2021).
# Out of some 69,000 compounds screened, about 1,000 (1.4%) showed an effect of 50% or more. The list comes from a sample in which strong results are over-represented; it also holds similar structures and randomly drawn compounds.
# System: Leishmania donovani
# Experiment: Leishmania intramacrophage assay
# Type: functional, organism-based
# Set-up: scale not given: in the data most compounds retested in dose-response had high values
structure (smiles),measurement,setting,value
CCOCC(O)CN1CCN(C(=O)c2ccc(C)nc2)CC1 (stereo unspecified),Percent Effect,30 µM,29.83%
COc1ccc(Br)cc1CCC(=O)N1CCCC(O)C1 (stereo unspecified),Percent Effect,"30.3 µM, […]",6.225%
N#Cc1cccc(OCCN2CCCC(c3noc(C4CC4)n3)C2)c1 (stereo unspecified),Percent Effect,"30.3 µM, […]",32.43%
COCC1CN(S(=O)(=O)c2cccs2)Cc2ncnn2C1 (stereo unspecified),Percent Effect,"30.3 µM, […]",38.74%
Cc1ccccc1C(=O)Nc1cnn(CCN2CCOCC2)c1,Percent Effect,30 µM,17.38%
CC(C)CS(=O)(=O)Nc1ccc2c(c1)OCC(C)(C)C(=O)N2C,Percent Effect,"30.3 µM, […]",-17.18%
CN(C)S(=O)(=O)c1ccc(CNC(=O)C2CC(=O)N(C(C)(C)C)C2)cc1 (stereo unspecified),Percent Effect,"30.3 µM, […]",21.08%
CCN1CC(C(=O)NCc2cccc(SC)c2)CC1=O (stereo unspecified),Percent Effect,"30.3 µM, […]",-29.4%
CSc1ccc(CNC(=O)C2CC(=O)N(C(C)(C)C)C2)cc1 (stereo unspecified),Percent Effect,"30.3 µM, […]",55.18%
O=c1[nH]c(-c2ccc(Cl)cc2)nc2c1CCNC2,Percent Effect,"30.3 µM, […]",20.84%
O=c1[nH]c(-c2ccc(F)c(F)c2)nc2c1CCNC2,Percent Effect,"30.3 µM, […]",51.76%
O=c1[nH]c(-c2ccc(F)cc2)nc2c1CCNC2,Percent Effect,"30.3 µM, […]",23.84%
Cc1nc(CN2C[C@@H]3CCCO[C@@H]3[C@H](NC(=O)CC3CC3)C2)cs1.O=C(O)C(F)(F)F,Percent Effect,"30.3 µM, […]",13.13%
CC(=O)NCC(=O)N1CCC2(COCc3c(C)nc(N(C)C)nc32)C1 (stereo unspecified),Percent Effect,"30.3 µM, […]",0.3657%
Cc1ccoc1C(=O)N1CC[C@H]2C[C@H](c3nnc(C4CC4)o3)O[C@@H]2C1,Percent Effect,"30.3 µM, […]",7.701%
Cc1cc(C(=O)Cn2cnnc2[S+](C)[O-])cc(C)c1F (stereo unspecified),Percent Effect,"30.3 µM, […]",9.03%
CCCc1nn(C2CCCN(C(C)C)C2=O)c(=O)o1 (stereo unspecified),Percent Effect,"30.3 µM, […]",-18.62%
CCCc1nn(C2CCN(C(C)C)C2=O)c(=O)o1 (stereo unspecified),Percent Effect,"30.3 µM, […]",51.41%
CCCc1nn(C2CCN(C3CC3)C2=O)c(=O)o1 (stereo unspecified),Percent Effect,"30.3 µM, […]",-13.56%
CC(=O)N1CCC2(CC1)C(=O)N(C)c1ccc(F)cc12,Percent Effect,"30.3 µM, […]",29.57%
CN1C(=O)C2(CCN(C(=O)c3ccccc3)CC2)c2cc(F)ccc21.Cl,Percent Effect,"30.3 µM, […]",50.2%
CC(Oc1ccc(F)c(F)c1)C(=O)N(CC(N)=O)C1CCCC1 (stereo unspecified),Percent Effect,"30.3 µM, […]",-10.08%
CCc1nccn1C1CCCN(C(=O)c2cc3nc(C)ccc3o2)C1 (stereo unspecified),Percent Effect,"30 µM, 30.03 µM",3.953%
Cc1nn(C)c2cn(C(C)C(=O)NCc3ccncc3)nc12 (stereo unspecified),Percent Effect,"30.3 µM, […]",59.59%
Cc1nn(C)c2cn(C(C)C(=O)NCc3cccc(F)c3)nc12 (stereo unspecified),Percent Effect,"30.3 µM, […]",-38.24%
COc1ccccc1CNC(=O)C(C)N1CC(n2cc(C)cn2)C1 (stereo unspecified),Percent Effect,"30.3 µM, […]",25.52%
Cc1nc(NCc2ccccn2)c2c(n1)c(C)nn2C,Percent Effect,"30.3 µM, […]",42.28%
CCc1nc(NCc2ccccn2)c2c(n1)c(C)nn2C,Percent Effect,"30.3 µM, […]",-38.07%
CCn1nccc1CNC(=O)C(C)n1cc2c(n1)c(C)nn2C (stereo unspecified),Percent Effect,"30 µM, 30.03 µM",-8.273%
Cc1nn(C)c2cn(C(C)C(=O)NCc3cccnc3)nc12 (stereo unspecified),Percent Effect,"30 µM, 30.03 µM",8.191%
Cc1nn(C)c2cn(C(C)C(=O)NCc3ccc(F)cc3)nc12 (stereo unspecified),Percent Effect,"30.3 µM, […]",25.73%
COc1ccccc1CNC(=O)Cn1ncc2c1c(C)nn2C,Percent Effect,"30 µM, 30.03 µM",13.53%
Cc1nn(C)c2c(NCc3ccccn3)ncnc12,Percent Effect,"30.3 µM, […]",50.68%
COc1ccccc1CNC(=O)C(C)n1cc2c(n1)c(C)nn2C (stereo unspecified),Percent Effect,"30.3 µM, […]",52.43%
Cc1nn(C)c2cn(C(C)C(=O)NCc3ccccn3)nc12 (stereo unspecified),Percent Effect,"30.3 µM, […]",50.14%
Cc1nc(NCc2ccc(F)cc2)cc(C(=O)N2CCOCC2)n1,Percent Effect,"30.3 µM, […]",32.39%
Cc1ccc(CN2CCCC3(CCCCN3S(C)(=O)=O)C2)s1.O=C(O)C(F)(F)F (stereo unspecified),Percent Effect,"30.3 µM, […]",8.751%
Cn1cnnc1C1CCCN(C(=O)NCCCn2cccn2)C1 (stereo unspecified),Percent Effect,30 µM,24.48%
Cn1cnnc1SCc1cc2c(cc1Br)OCO2,Percent Effect,"30.3 µM, […]",-1.981%
CN(C(=O)c1cccc(OCC(F)F)n1)c1ccc2c(c1)CCO2,Percent Effect,"30.3 µM, […]",24.43%
O=C(C1SCCc2sccc21)N1CCN(CCO)CC1 (stereo unspecified),Percent Effect,"30 µM, 30.03 µM",-7.988%
Cc1cc(N(C)C)nc(C2(C)CCCN2C(=O)c2ccn(C)n2)n1 (stereo unspecified),Percent Effect,"30.3 µM, […]",1.341%
COc1ccc(OCCN(C)S(=O)(=O)N2CCOCC2)cc1,Percent Effect,"30.3 µM, […]",11%
CC(C)NC(=O)c1ccc2nnc(C3CN(C)CCN3C)n2c1.O=C(O)C(F)(F)F.O=C(O)C(F)(F)F (stereo unspecified),Percent Effect,"30.3 µM, […]",-3.873%
COc1c(CNCc2cccc(CN(C)C)c2)c(C)nn1C.Cl,Percent Effect,"30 µM, 30.03 µM",41.69%
COc1c(CNCc2cccc(Cn3ccnc3)c2)c(C)nn1C,Percent Effect,"30 µM, 30.03 µM",57.06%
COc1c(CNCc2ccc(Cn3ccnc3)cc2)c(C)nn1C,Percent Effect,30 µM,38.9%
COc1c(CNCc2ccccc2Cn2ccnc2)c(C)nn1C,Percent Effect,30 µM,42.31%
COc1c(CNCc2cccc(Cn3ccnc3C)c2)c(C)nn1C.Cl,Percent Effect,30 µM,52.6%
COc1c(CNCc2cccc(Cn3cccn3)c2)c(C)nn1C,Percent Effect,30 µM,41.23%
COc1c(CNCc2ccc(C(=O)N(C)C(C)C)cc2)c(C)nn1C,Percent Effect,30 µM,21.5%
